Measurements: PubChem BioAssay
Unmarked numbers belong to inactive results. A call without a number means that no potency is given here. For some assays here: Potency and affinity values are given separately. The source made the active and inactive calls. Unless noted, no rule for the calls is given here.

What was measured:
[1] = antimalarial activity against Dd2 strain (AID 2302;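 active = growth inhibition above 50% at the single 2 µM test dose, taken to imply half-maximal potency below 2 µM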); conditions: P. falciparum Dd2 in RBCs, LDH growth readout, 72 h; at 2 µM; active compounds read high
[2] = HepG2 cytotoxicity, primary screen, cytotoxicity control for P. falciparum antimalarial project, cell-based, ATP luminescence (AID 2303;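 active = inhibition above 50%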); conditions: HepG2 viability, 24-48 h, at 10 µM, active compounds read high
[3] = target: L-lactate dehydrogenase (Plasmodium falciparum (isolate CDC / Honduras)) (UniProt Q27743); test: PfLDH activity inhibition – cell lysate, 3D7 strain, counter-screen for P. falciparum growth inhibition project (AID 2304); conditions: P. falciparum 3D7 crude extract, LDH APAD/NBT absorbance; at 2 µM; active compounds read high
Chain of L-lactate dehydrogenase (Plasmodium falciparum (isolate CDC / Honduras)) (Q27743 whole entry, looked up): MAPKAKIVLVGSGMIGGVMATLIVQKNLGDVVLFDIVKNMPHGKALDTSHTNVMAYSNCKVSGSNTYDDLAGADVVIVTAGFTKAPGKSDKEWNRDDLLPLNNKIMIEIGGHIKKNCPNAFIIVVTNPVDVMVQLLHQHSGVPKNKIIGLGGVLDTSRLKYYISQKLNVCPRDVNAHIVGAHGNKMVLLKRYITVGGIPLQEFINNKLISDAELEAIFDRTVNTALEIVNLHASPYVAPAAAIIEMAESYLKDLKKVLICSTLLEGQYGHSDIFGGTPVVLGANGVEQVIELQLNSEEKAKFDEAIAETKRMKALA

[4] = inhibition of 3D7 malaria parasite growth – strain 3D7 (AID 2306); conditions: P. falciparum 3D7 erythrocytic growth, LDH absorbance, 72 h; at 2 µM; active compounds read high
[5] = target: Calcium-dependent protein kinase 1 (Plasmodium falciparum (isolate 3D7)) (UniProt P62344); test: PfCDPK1 kinase inhibitors, biochemical, TCAMS library (AID 1159585; cut-off not given, nearly all actives have IC50 up to about 0.98 µM;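 also: inhibitors leave more ATP so luminescence rises with inhibition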); conditions: recombinant PfCDPK1, Kinase-Glo ATP depletion luminescence
Chain of Calcium-dependent protein kinase 1 (Plasmodium falciparum (isolate 3D7)) (P62344 whole entry, looked up): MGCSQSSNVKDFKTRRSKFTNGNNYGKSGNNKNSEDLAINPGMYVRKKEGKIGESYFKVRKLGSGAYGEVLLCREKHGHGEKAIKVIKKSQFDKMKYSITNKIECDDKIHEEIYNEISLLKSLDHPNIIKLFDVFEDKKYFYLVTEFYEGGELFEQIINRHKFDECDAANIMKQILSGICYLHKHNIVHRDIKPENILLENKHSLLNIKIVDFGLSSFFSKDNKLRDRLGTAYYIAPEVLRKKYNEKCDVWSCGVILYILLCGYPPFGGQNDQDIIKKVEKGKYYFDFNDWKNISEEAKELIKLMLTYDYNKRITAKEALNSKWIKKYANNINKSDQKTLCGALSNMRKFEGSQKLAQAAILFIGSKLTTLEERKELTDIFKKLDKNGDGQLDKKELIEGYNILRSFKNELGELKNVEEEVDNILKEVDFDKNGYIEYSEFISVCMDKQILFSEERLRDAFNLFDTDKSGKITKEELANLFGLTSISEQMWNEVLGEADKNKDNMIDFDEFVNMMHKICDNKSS

[6] = target: Plasmodium falciparum protein kinase 6 (PK6, PF3D7_1337100) (UniProt Q8IDW1); test: PfPK6 kinase inhibitors, biochemical, TCAMS library (AID 1159586); conditions: recombinant PfPK6, Kinase-Glo ATP depletion luminescence
Chain of Plasmodium falciparum protein kinase 6 (PK6, PF3D7_1337100) (Q8IDW1 1-305): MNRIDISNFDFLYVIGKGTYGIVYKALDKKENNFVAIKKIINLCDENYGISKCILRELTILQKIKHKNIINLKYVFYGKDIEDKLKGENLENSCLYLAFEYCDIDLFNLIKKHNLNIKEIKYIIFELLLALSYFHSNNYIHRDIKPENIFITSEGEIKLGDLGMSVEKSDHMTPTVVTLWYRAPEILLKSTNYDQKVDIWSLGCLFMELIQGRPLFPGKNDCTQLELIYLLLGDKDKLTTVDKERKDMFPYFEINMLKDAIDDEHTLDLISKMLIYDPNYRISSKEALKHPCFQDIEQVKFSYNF

[7] = target: Protein kinase 7 (PK7), Plasmodium falciparum 3D7 (PF3D7_0213400) (UniProt Q7YTF7); test: inhibition of Plasmodium PK7 catalytic activity – biochemical, TCAMS antimalarial set, Kinase-Glo luminescence (AID 1159587); conditions: recombinant PfPK7, Kinase-Glo ATP depletion luminescence
Chain of Protein kinase 7 (PK7), Plasmodium falciparum 3D7 (PF3D7_0213400) (Q7YTF7 1-343): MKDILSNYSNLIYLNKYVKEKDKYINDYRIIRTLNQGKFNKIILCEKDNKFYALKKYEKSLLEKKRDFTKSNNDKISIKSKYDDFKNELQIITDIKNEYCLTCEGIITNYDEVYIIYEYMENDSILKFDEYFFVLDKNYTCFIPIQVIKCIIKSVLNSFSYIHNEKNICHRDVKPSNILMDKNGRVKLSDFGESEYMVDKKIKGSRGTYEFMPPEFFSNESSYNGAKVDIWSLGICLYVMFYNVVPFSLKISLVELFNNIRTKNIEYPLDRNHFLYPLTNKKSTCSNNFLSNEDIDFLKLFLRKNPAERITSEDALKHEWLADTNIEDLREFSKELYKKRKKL

[8] = target: Calcium-dependent protein kinase 4 (Plasmodium falciparum (isolate 3D7)) (UniProt Q8IBS5); test: PfCDPK4 kinase inhibitors, biochemical, TCAMS library (AID 1159588; cut-off not given, nearly all actives have IC50 up to about 0.91 µM); conditions: recombinant PfCDPK4, Kinase-Glo ATP depletion luminescence
Chain of Calcium-dependent protein kinase 4 (Plasmodium falciparum (isolate 3D7)) (Q8IBS5 whole entry, looked up): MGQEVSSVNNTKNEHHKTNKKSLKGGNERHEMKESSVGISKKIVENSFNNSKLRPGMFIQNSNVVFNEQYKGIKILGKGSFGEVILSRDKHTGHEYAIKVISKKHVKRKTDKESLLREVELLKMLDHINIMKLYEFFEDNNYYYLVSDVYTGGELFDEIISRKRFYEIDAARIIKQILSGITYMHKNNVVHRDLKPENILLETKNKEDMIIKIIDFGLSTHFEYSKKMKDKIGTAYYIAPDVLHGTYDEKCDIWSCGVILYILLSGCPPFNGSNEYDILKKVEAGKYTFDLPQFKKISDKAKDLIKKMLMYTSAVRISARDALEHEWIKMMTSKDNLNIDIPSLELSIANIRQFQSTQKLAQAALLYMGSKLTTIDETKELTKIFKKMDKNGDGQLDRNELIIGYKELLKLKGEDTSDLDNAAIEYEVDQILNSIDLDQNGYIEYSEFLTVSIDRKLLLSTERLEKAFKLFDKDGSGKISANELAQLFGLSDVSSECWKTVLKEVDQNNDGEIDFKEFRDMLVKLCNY

| Structure (SMILES) | growth inhibition [1] | inhibition [2] | inhibition [3] [%] | growth inhibition [4] | outcome [5] | outcome [6] | outcome [7] | outcome [8] |
| --- | --- | --- | --- | --- | --- | --- | --- | --- |
| CC(C)NCc1cccc(-c2cccc(-c3nc4ccccc4[nH]3)c2)c1 | 22% | 11% | -2 | 100% (active) | inactive | inactive | inactive | inactive |
| CC(C)CC(=O)N(Cc1ccc(-c2ccc(CNC3Cc4ccccc4C3)cc2)cc1)C1CCNCC1 | 65% (active) | 20% | -5 | 85% (active) | inactive | inactive | inactive | inactive |
| CN1CCN(c2ccnc3ccc(NC(=O)Nc4cccc5c(Br)cccc45)cc23)CC1 | 96% (active) | 7% | 6 | 100% (active) | inactive | inactive | inactive | inactive |
| CC(C)N(Cc1ccc(-c2ccc(C(F)(F)F)cc2)cc1)C(=O)Cn1c(SCc2cccc(F)c2F)cc(=O)c2cc(CN3CCCCC3)ccc21 | 59% (active) | 97% (active) | -8 | 103% (active) | inactive | inactive | inactive | inactive |
| Cc1[nH]c(C)c(-c2ccc(OCc3ccc(F)cc3)cc2)c(=O)c1Br | 97% (active) | 16% | -2 | 98% (active) | inactive | inactive | inactive | inactive |
| N#Cc1cccc(-c2ccc(C(=O)Nc3ccc4c(c3)CCN(C3CCC3)CC4)cn2)c1 | 5% | 26% | -2 | 96% (active) | inactive | inactive | inactive | inactive |
| Cc1noc(-c2ccc(NC[C@@H](C)NC[C@H](O)c3cccc(Cl)c3)cc2)n1 | 84% (active) | 11% | -1 | 97% (active) | inactive | inactive | inactive | inactive |
| COc1ccc(NC(=O)/C=C/c2ccccc2Cl)cc1OCCN1CCC(N2CCCC2)CC1 | 23% | 22% | -1 | 102% (active) | inactive | inactive | inactive | inactive |
| COCCOc1cc(C)c(C2CCN(CCCCNC(=O)c3ccc(NC(=O)c4ccc(Cl)cc4)cc3)CC2)cc1C | 30% | 15% | -2 | 88% (active) | inactive | inactive | inactive | inactive |
| CCCN(CCC)C(=S)N=Nc1c(O)[nH]c2ccccc12 | 86% (active) | 28% | -3 | 97% (active) | inactive | inactive | inactive | inactive |
| CCCN(CCC)C(=O)c1cc(C(=O)N[C@@H](Cc2ccccc2)[C@H](O)CNC(C)(C)c2cccc(OC)c2)cc(N2CCCCS2(=O)=O)c1 | 74% (active) | 16% | -3 | 99% (active) | inactive | inactive | inactive | inactive |
| Cc1cc(N2CC=CCC2)nc(/N=C(\N)Nc2ccc(Cl)cc2)n1 | 78% (active) | -2% | -8 | 100% (active) | inactive | inactive | inactive | inactive |
| CN(Cc1ccc(-c2ccc(C(F)(F)F)cc2)cc1)C(=O)Cn1c(CCc2cccc(F)c2F)cc(=O)c2ccc(OCC3CCCN3C)cc21 (stereo not given) | 37% | 100% (active) | -6 | 87% (active) | inactive | inactive | inactive | inactive |
| Clc1cccnc1N1CCN(c2ncccc2Cl)CC1 | 0% | 2% | 4 | 97% (active) | inactive | inactive | inactive | inactive |
| c1ccc2c(C3CCN(CCCCOc4ccc5c(c4)CCN(CC4CC4)CC5)CC3)c[nH]c2c1 | 97% (active) | 74% (active) | -8 | 99% (active) | inactive | inactive | inactive | inactive |
| Fc1ccc(CNc2ccc3ncc(-c4cccnc4)n3n2)cc1 | 7% | 7% | -2 | 87% (active) | inactive | inactive | inactive | inactive |
| CCc1cn2c3c(cc(C(=O)N[C@@H](Cc4ccccc4)[C@H](O)CNC4CCOCC4)cc13)N(C(C)C)S(=O)(=O)CC2 | 99% (active) | 0% | -2 | 98% (active) | inactive | inactive | inactive | inactive |
| Cn1c(NC2CCN(CC3CCN(C(=O)/C=C/c4ccc(Cl)c(Cl)c4)CC3)CC2)nc2ccccc21 | 100% (active) | 99% (active) | 3 | 101% (active) | inactive | inactive | inactive | inactive |
| CN1CCN(c2ccnc3ccc(NC(=O)Nc4ccc(Cl)c(Cl)c4)cc23)CC1 | 17% | 0% | -4 | 97% (active) | inactive | inactive | inactive | inactive |
| COc1cc(-n2cnc3cc(-c4ccc([N+](=O)[O-])cc4)sc3c2=O)ccc1OCCN1CCCC1 | 79% (active) | 44% | -4 | 97% (active) | inactive | inactive | inactive | inactive |

| Structure (SMILES) | growth inhibition [1] | inhibition [2] | inhibition [3] [%] | growth inhibition [4] | outcome [5] | outcome [6] | outcome [7] | outcome [8] |
| --- | --- | --- | --- | --- | --- | --- | --- | --- |
| O=[N+]([O-])c1ccc2c(-c3ccccc3)c(-c3ccccc3)n(O)c2c1 | 11% | 8% | -3 | 97% (active) | inactive | inactive | inactive | inactive |
| CCCC(CNCc1cccc(OC(F)(F)F)c1)CNc1cc(=O)c2ccccc2[nH]1 (stereo not given) | 95% (active) | -4% | -2 | 101% (active) | inactive | inactive | inactive | inactive |
| CC(C)N1CCN(C(CN2CCN(CCCOc3ccc4nonc4c3)CC2)c2ccc(F)cc2)CC1 (stereo not given) | 40% | -3% | -3 | 97% (active) | inactive | inactive | inactive | inactive |
| O=C(CCc1cnc[nH]1)Nc1ccc(-c2ccc(-c3nc4ccc(F)cc4[nH]3)cc2)cc1 | 58% (active) | 26% | -1 | 99% (active) | inactive | inactive | inactive | inactive |
| CCCCCCc1cc(Oc2c(I)cc(C[C@H](N)C(=O)O)cc2I)ccc1O | -5% | -2% | -1 | 97% (active) | inactive | inactive | inactive | inactive |
| CN1CCN(Cc2cc3cc(NC(=O)/C=C/c4ccc(Cl)cc4)ccc3s2)CC1 | 20% | 51% (active) | 2 | 100% (active) | inactive | inactive | inactive | inactive |
| CCOC(=O)CC[C@H](NC(=O)c1ccc(NS(=O)(=O)c2ccc(-c3cnc(N)[nH]c3=O)cc2)cc1)C(=O)OCC | 2% | 5% | 4 | 95% (active) | inactive | inactive | inactive | inactive |
| C=CCOC(=O)N1CCC(CNCc2ccc(-c3cccc(-c4nc5ccccc5[nH]4)c3)cc2)C1 (stereo not given) | 50% (active) | 39% | 2 | 100% (active) | inactive | inactive | inactive | inactive |
| Cc1ccc(O)c(C(=O)c2cnc3c(c2)c(-c2ccc(F)cc2)c(C#N)c(=O)n3C)c1 | 56% (active) | 17% | 2 | 93% (active) | inactive | inactive | inactive | inactive |
| COc1ccc2ncc(F)c(CCN3CC[C@@H](CNCc4nc5c(cc4C)SCC(=O)N5)C3)c2n1 | 42% | 14% | 1 | 91% (active) | inactive | inactive | inactive | inactive |
| COc1ccc2nccc(N3CCC(NCCNS(=O)(=O)c4ccc5c(c4)NC(=O)CS5)C3)c2n1 (stereo not given) | 18% | 12% | 2 | 97% (active) | inactive | inactive | inactive | inactive |
| O=C(C=Cc1cccs1)N(CCCn1ccnc1)c1nc2ccc(F)cc2s1 | 28% | -1% | -1 | 98% (active) | inactive | inactive | inactive | inactive |
| Cc1cc(-c2nc3ccc(C(=N)N)cc3[nH]2)c(C)cc1-c1nc2ccc(C(=N)N)cc2[nH]1 | 97% (active) | 0% | -1 | 96% (active) | inactive | inactive | inactive | inactive |
| CC1(C)N=C(N)N=C(N)N1OCCCc1cc(Cl)c(Cl)cc1Cl | 96% (active) | 55% (active) | 2 | 95% (active) | inactive | inactive | inactive | inactive |
| Cc1cccc(CN2CCN(c3ncc(C(=O)NC4CC4)cc3Cl)CC2)c1 | 73% (active) | 2% | -4 | 84% (active) | inactive | inactive | inactive | inactive |
| O=C(Nc1ccc(OC2CCN(Cc3ccc(F)cc3)CC2)cc1)c1cccs1 | 52% (active) | 6% | -2 | 84% (active) | inactive | inactive | inactive | inactive |
| COc1ccc2ncc(F)c(CCN3CC[C@@H](CNCc4cc(C)c5c(c4)OCCO5)C3)c2n1 | 44% | 22% | 0 | 98% (active) | inactive | inactive | inactive | inactive |
| COc1nc2c(CCN3CC[C@H](NCc4ccc5c(c4)NC(=O)CO5)[C@H](O)C3)c(Cl)cnc2cc1F | 22% | 21% | -3 | 90% (active) | inactive | inactive | inactive | inactive |
| FC(F)(F)c1ccc2nc(-c3ccc(-c4ccc(CNCc5cnn(-c6ccccc6)n5)cc4)cc3)[nH]c2c1 | 76% (active) | 35% | -1 | 100% (active) | inactive | inactive | inactive | inactive |
| Nc1cccc(-c2ccc3ccnc(N)c3c2)c1 | 66% (active) | 30% | -7 | 91% (active) | inactive | inactive | inactive | inactive |
